Results on three compounds are retold here after PubChem BioAssay (NCI).

Molecules are shown by their SMILES. About 83,000 compounds went through this panel and 20% of them were active in at least one assay; those are over-represented in the sample as a whole.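 Step 1: grow cells in 96-well plates. Step 2: add test compound at a single concentration. Step 3: incubate 48 h. Step 4: record percent growth.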 Activity calls are given as the source filed them. The calls were made as follows: active = growth percent below 10; inactive = the rest.

This assay relates to HL-60(TB) leukemia. The assay can be described thus: NCI-60 one-dose screen, 48 h (100 = growth as untreated, 0 = no growth, -100 = all killed). Conditions: 10 µM unless noted.
In the case of `O=C(Nc1ccccc1Cl)c1ccc(NC2=C(Cl)C(=O)N(C3CCCCC3)C2=O)cc1`, the growth is -36.7% [30 µM] (active). The value for `C(=C1c2ccccc2-c2ccccc21)c1ccncc1` was 9.03% (active); that for `O=C(NNc1ccccc1)c1ncc[nH]1` was 7.71% (active).
